Molecules are shown by their SMILES. The source made the active and inactive calls.

Assay [1] relates to XIP peptide (Xip251-270) binding. The assay is described as follows: small-molecule binders of XIP peptide, primary screen, biochemical, small-molecule microarray, fluorescence 635/667 nm, 0.1 µg/mL protein (AID 1182). Particulars: fluorescent protein binding, 635 nm, higher = more signal, called active from +8 up or from −8 down.
The next assay concerns XIP peptide (Xip251-270). Description: small-molecule binders of XIP peptide, primary screen, biochemical, small-molecule microarray, fluorescence 635/667 nm, 0.5 µg/mL protein (AID 1183). Particulars: small-molecule microarray binding, fluorescence 635 nm; higher = more signal.
Assay [2] in a line: Plasmodium falciparum growth inhibition, primary screen, strain 3D7, DAPI fluorescence, 100 nL (AID 1184).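 Further: parasites grown inside human red blood cells in medium with human serum.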 As to conditions: P. falciparum 3D7 growth, 3 d, higher = more signal.
Assay [3] has as its target Homeobox protein Hox-A13 (Mus musculus) (UniProt Q62424). The assay is described as follows: inhibitors of HoxA13-DNA binding, primary screen, biochemical, fluorescence polarization, labeled oligonucleotide (AID 1185). As to conditions: 15 min, higher = more signal, called active from +8 up or from −8 down. (In general: Fluorescence polarisation rises when a labelled molecule tumbles more slowly, as on binding a larger partner.)

Homeobox protein Hox-A13 (Mus musculus), sequence (Q62424 whole entry, looked up): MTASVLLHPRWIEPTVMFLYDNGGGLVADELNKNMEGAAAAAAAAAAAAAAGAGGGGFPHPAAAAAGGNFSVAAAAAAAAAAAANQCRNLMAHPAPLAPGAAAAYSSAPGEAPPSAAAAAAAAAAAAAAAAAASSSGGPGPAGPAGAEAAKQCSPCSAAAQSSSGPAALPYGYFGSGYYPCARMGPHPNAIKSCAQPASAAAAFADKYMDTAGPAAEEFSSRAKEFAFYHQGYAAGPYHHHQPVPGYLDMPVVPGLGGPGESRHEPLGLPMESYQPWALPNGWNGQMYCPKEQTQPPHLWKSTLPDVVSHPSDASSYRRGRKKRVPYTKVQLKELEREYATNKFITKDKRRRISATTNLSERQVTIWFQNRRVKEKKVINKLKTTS

As for `CCOC(=O)CCN1C(=O)[C@H]2[C@H]3[C@H](O)[C@H](O)CC(=NOC[C@@H](O)COCc4ccco4)[C@H]3CC[C@H]2C1=O`, the figures for the composite z-score (in assay [1]; in the assay with XIP peptide (Xip251-270)) were 0.378 (inactive) and 0.328, respectively. Also, the z-score was -1.44 in assay [2] and -3.71 (inactive) in assay [3].

Consider `C#CCCCON=C1C[C@@H](O)[C@@H](O)[C@@H]2[C@@H]3C(=O)N(Cc4ccccc4)C(=O)[C@@H]3CC[C@H]12`, for which the composite z-score in assay [1] is 0.136 (inactive); in the assay with XIP peptide (Xip251-270), -0.102. The z-score in assay [2] is -0.677; in assay [3] it was -3.05 (inactive).

In the case of `COC(=O)CC=C[C@@H](C)[C@@H](C=NO[C@@H](C)c1cc(-c2c(C)cc(C)cc2C)no1)OC`, the composite z-score is 0.0164 (inactive) in assay [1] and -0.293 in the assay with XIP peptide (Xip251-270). Besides, the z-score in assay [2] is -1.12; in assay [3], -3.69 (inactive).

In the case of `CO[C@@H]1COC(=O)CCC[C@@H](C)[C@H](OC)COC(=O)[C@H](Cc2ccccc2)NC(=O)CC=C[C@H]1C`, the composite z-score in assay [1] was 0.0232 (inactive); in the assay on XIP peptide (Xip251-270), -0.282. The z-score in assay [2] is -1.34; in assay [3], -3.5 (inactive).

As for `CC(C)CON=C1C[C@@H](O)[C@@H](O)[C@@H]2[C@@H]3C(=O)N([C@@H](C)c4ccccc4)C(=O)[C@@H]3CC[C@H]12`, the composite z-score in assay [1] is -0.0093 (inactive); in the assay with XIP peptide (Xip251-270) it was 0.402. Further, the figures for the z-score in assay [2] and in assay [3] were 0.529 and 0.0364 (inactive), respectively.

As for `O=C1C[C@@H](O)[C@@H](O)[C@@H]2[C@@H]3C(=O)N(c4ccc(F)cc4F)C(=O)[C@@H]3CC[C@@H]12`, the composite z-score was 0.0164 (inactive) in assay [1] and -0.0741 in the assay on XIP peptide (Xip251-270). Moreover, the results for the z-score in assay [2] and in assay [3] were 0.452 and -0.595 (inactive), respectively.

For `CO[C@@H]1COC(=O)[C@H](C)NC(=O)[C@@H](C)COC(=O)CCC[C@H]1C`, the composite z-score in assay [1] is 0.144 (inactive); in the assay on XIP peptide (Xip251-270), 0.652. Moreover, the z-score was -0.0339 in assay [2] and -2.16 (inactive) in assay [3].

As for `COc1ccc(O[C@H]2C=C[C@@H](c3ccccc3)O[C@@H]2COC(=O)CCC(C)=NO[C@@H](C)c2cc(-c3c(C)cc(C)cc3C)no2)cc1`, the composite z-score in assay [1] is -0.491 (inactive); in the assay on XIP peptide (Xip251-270), -0.782. The figures for the z-score in assay [2] and in assay [3] were -0.739 and -0.508 (inactive), respectively.

As for `CC(C)CN1CCc2nc(-c3ccccc3)c3c(c2CC1)CO[C@@H](C)C3`, the composite z-score in assay [1] was 0.277 (inactive); in the assay with XIP peptide (Xip251-270) it was -0.399. Further, the figures for the z-score in assay [2] and in assay [3] were -0.235 and -0.219 (inactive), respectively.

`CC(C)=CCCC(C)=CCON=C1[C@H]2CCn3c(=O)n(Cc4cc5c(cc4Cl)OCO5)c(=O)n3[C@H]2[C@H](O)[C@@H]2O[C@H]12`: the values for the composite z-score (in assay [1]; in the assay with XIP peptide (Xip251-270)) were -0.0418 (inactive) and 0.208, respectively. In addition, the z-score in assay [2] was -1.17; in assay [3], -1.16 (inactive).

Turning to `COC(=O)[C@H](C)NC(=O)CCC1CC(OC(=O)NCc2cccc3ccccc23)CC2(CCCC(COC(=O)NCCc3ccc(Cl)cc3)O2)O1` (some centres not stated), the composite z-score was -0.0057 (inactive) in assay [1] and 0.204 with XIP peptide (Xip251-270). For the same compound, the z-score in assay [2] is -1.79; in assay [3], -1.77 (inactive).

Turning to `CC(C)(C)N1C(=O)[C@H]2[C@H]3[C@H](O)[C@H](O)CC(=NO[C@@H]4O[C@H](CO)[C@@H](O)[C@H](O)[C@H]4O)[C@@H]3CC[C@H]2C1=O`, the composite z-score in assay [1] is 1.16 (inactive); in the assay with XIP peptide (Xip251-270), 0.26. In addition, the z-score in assay [2] is 2.01; in assay [3], 0.0059 (inactive).

In the case of `CO[C@@H]1COC(=O)CC=C[C@@H](C)[C@@H]2C=C[C@@H](O)[C@@H](COC(=O)CC=C[C@H]1C)O2`, the composite z-score in assay [1] is 0.794 (inactive); with XIP peptide (Xip251-270), -0.317. The z-score in assay [2] is 0.328; in assay [3] it was -0.816 (inactive).

Take `COC(=O)CC=C[C@H](C)[C@H](CO)NS(=O)(=O)c1ccc(C)cc1`: the figures for the composite z-score (in assay [1]; in the assay with XIP peptide (Xip251-270)) were -0.291 (inactive) and 0.507, respectively. Also, the z-score was 0.225 in assay [2] and -1.56 (inactive) in assay [3].

With `COc1ccc(OC[C@H]2Cc3c(-c4ccccc4)nc4c(c3CO2)CN(CCOc2ccccc2)CC4)cc1`, the results for the composite z-score (in assay [1]; in the assay with XIP peptide (Xip251-270)) were 1.22 (inactive) and 0.71, respectively. Moreover, the z-score in assay [2] was -1.34; in assay [3] it was -2.66 (inactive).

`Cc1cc2c(c(=O)o1)[C@H](O)[C@H]1O[C@H]1C2=O`: the composite z-score in assay [1] is 0.326 (inactive); in the assay on XIP peptide (Xip251-270) it was -0.311. Further, the z-score was -0.811 in assay [2] and -4.87 (inactive) in assay [3].

Turning to `C[C@@H]1C=CCC(=O)OC[C@H](C)C(=O)N2CCC[C@H]2C(=O)OC1`, the composite z-score in assay [1] was -0.318 (inactive); with XIP peptide (Xip251-270) it was 0.827. The z-score was 0.207 in assay [2] and -0.596 (inactive) in assay [3].

As for `CC1(C)OCC(C(O)C2=CCCCC2=O)CO1` (configuration not stated), the composite z-score in assay [1] is 0.563 (inactive); with XIP peptide (Xip251-270) it was 0.446. Moreover, the z-score in assay [2] is -0.831; in assay [3] it was -2.61 (inactive).

With `CC(CCC(=O)OC[C@H]1O[C@H](C#Cc2ccccc2)C=C[C@@H]1Oc1ccc(C)cc1)=NO[C@@H](C)c1cn([C@H](CO)Cc2ccccc2)nn1`, the composite z-score in assay [1] is 0.692 (inactive); with XIP peptide (Xip251-270) it was 0.54. In addition, the z-score is -1.02 in assay [2] and -2.38 (inactive) in assay [3].

Take `C[C@@H]1C=CCC(=O)OC[C@H](C)C(=O)OC[C@H]2O[C@H]1C=C[C@H]2O`: the composite z-score in assay [1] is 0.0137 (inactive); in the assay with XIP peptide (Xip251-270), 0.756. In addition, the z-score in assay [2] is -0.315; in assay [3], -1.13 (inactive).

For the compound `c1ccc(C2NCCc3c2[nH]c2ccccc32)cc1` (configuration not stated), the composite z-score in assay [1] was 0.657 (inactive); in the assay with XIP peptide (Xip251-270) it was 0.4. The z-score in assay [2] is -0.811; in assay [3] it was -0.654 (inactive).

For `COc1ccc(O[C@H]2C=C[C@@H](c3ccccc3)O[C@@H]2COC(=O)CCC(C)=NOC[C@@H](C)[C@H](OCc2ccccc2)C(C)C)cc1`, the composite z-score in assay [1] was 0.294 (inactive); in the assay on XIP peptide (Xip251-270), -0.794. For the same compound, the z-score in assay [2] was -0.925; in assay [3] it was -0.43 (inactive).

`CO[C@@H]1COC(=O)CC=C[C@@H](C)COC(=O)[C@H](COCc2ccccc2)NC(=O)CC=C[C@H]1C`: the composite z-score in assay [1] was 0.0912 (inactive); with XIP peptide (Xip251-270), -0.453. For the same compound, the z-score in assay [2] is -1.02; in assay [3], -0.119 (inactive).
